Experimental data: PubChem BioAssay (NCATS)
Results filed as inconclusive are left out. Active and inactive are the calls of the source. Unless noted, the call rests on the fitted dose curve; in most records, active means well fitted cell-killing curve with a large enough effect; inconclusive means small, poorly fitted or top-dose-only effect, or effect the other way; inactive means flat fitted curve, though single readings scatter.

Columns and labels:
[1] = system: PA-1; assay: Primary qHTS to identify gynecologic anti-cancer compounds using libraries of approved drugs and bioactive compounds (AID 1345084); conditions: Gynecologic cancer cell panel viability, ATPlite luminescence, 48 h; series mostly up to 57.5 µM; further: on the % scale 0 is the no-effect control and ±100 the full control effect; nearly all actives have a fitted effect of over 55% in size
Outline: (§1)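 In this quantitative HTS, cell killing is estimated from loss of ATP-dependent luciferase light. Cells see five compound concentrations over a 48 h exposure.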

[2] = system: Tov112D; assay: as above; conditions: Gynecologic cancer cell panel viability, ATPlite luminescence, 48 h; series mostly up to 57.5 µM
Outline: as §1

[3] = system: SKOV3; assay: as above; conditions: Gynecologic cancer cell panel viability, ATPlite luminescence, 48 h; series mostly up to 57.5 µM
Outline: as §1

[4] = system: Tov-21-G; assay: as above; conditions: Gynecologic cancer cell panel viability, ATPlite luminescence, 48 h; series mostly up to 57.5 µM
Outline: as §1

[5] = system: OV90; assay: as above; conditions: Gynecologic cancer cell panel viability, ATPlite luminescence, 48 h; series mostly up to 57.5 µM
Outline: as §1

[6] = target: Nuclear receptor subfamily 1 group I member 2 (Rattus norvegicus) (UniProt Q9R1A7); assay: qHTS assay for small molecule activators of the rat pregnane X receptor (rPXR) signaling pathway (AID 651751; call rule not given here; further: 0% is about no effect); conditions: rPXR reporter cells, luciferase (One-Glo), 24 h
[7] = qHTS assay for small molecule activators of the human pregnane X receptor (PXR) signaling pathway (AID 720659; call rule not given here; further: 0% is about no effect)

Chain of Nuclear receptor subfamily 1 group I member 2 (Rattus norvegicus) (Q9R1A7 whole entry, looked up): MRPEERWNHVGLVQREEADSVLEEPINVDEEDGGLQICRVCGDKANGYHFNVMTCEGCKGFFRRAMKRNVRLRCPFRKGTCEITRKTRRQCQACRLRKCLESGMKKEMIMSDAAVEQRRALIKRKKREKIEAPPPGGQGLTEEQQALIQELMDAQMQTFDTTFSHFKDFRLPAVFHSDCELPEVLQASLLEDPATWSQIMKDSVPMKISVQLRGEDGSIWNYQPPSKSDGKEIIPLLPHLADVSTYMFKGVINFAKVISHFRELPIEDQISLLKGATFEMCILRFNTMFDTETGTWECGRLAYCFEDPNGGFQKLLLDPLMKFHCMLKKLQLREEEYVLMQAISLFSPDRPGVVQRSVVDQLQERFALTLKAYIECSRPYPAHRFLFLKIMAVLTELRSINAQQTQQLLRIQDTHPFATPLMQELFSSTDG

c1ccc2c(Nc3nnc(-c4ccncc4)s3)cccc2c1
inactive: Potency [1] | Potency [2]

COc1cc(Cc2cnc(N)nc2N)c(C(C)C)cc1OC
inactive: Potency [1] | Potency [3] | Potency [4] | Potency [2]

CC1(C)CC[C@]2(C(=O)O)CC[C@]3(C)C(=CCC4[C@@]5(C)C(=O)C[C@H](O)[C@@](C)(CO)C5CC[C@]43C)[C@@H]2C1 (some centres undefined)
inactive: Potency [5] | Potency [3] | Potency [4] | Potency [2]

Cc1ccc(-n2nc(C(C)(C)C)cc2NC(=O)Nc2cc(COc3cccnc3)[nH]n2)cc1
inactive: Potency [5] | Potency [3] | Potency [4] | Potency [2]

O=C(CCCCC1CCCCC1)N1CCC(c2cnc[nH]2)CC1
inactive: Potency [4] | Potency [2]

O=C(/C=C/c1ccc(O)c(O)c1)O[C@H]1[C@H](OC2CCCCC2O)O[C@H](CO)[C@@H](O)[C@@H]1O (some centres undefined)
inactive: Potency [5] | Potency [4] | Potency [2]

CC(=O)OC1CC2(C)C(CCC(C)C23Cc2c(O)cc4c(c2O3)CNC4=O)C(C)(C)C1O (centres undefined)
inactive: Potency [5] | Potency [3] | Potency [4] | Potency [2]

CC(=O)O[C@@H]1CC2C(C)(C)C(=O)C=C[C@]2(C)C2CC[C@]3(C)C(=CC(=O)[C@@H]3c3ccoc3)[C@@]21C (some centres undefined)
inactive: Potency [1] | Potency [3] | Potency [4] | Potency [2]

COc1ccc2c(c1)C=C1Cn3c-2c(C2CCCCC2)c2ccc(cc23)C(=O)NS(=O)(=O)N(C)CCOCCN(C)C1=O
inactive: Potency [5] | Potency [4] | Potency [2]

C=C1CCc2occ(C)c2[C@H]2[C@H]1[C@@]13O[C@@]1(C[C@@H](C)[C@H]3OC(C)=O)[C@H]1O[C@@]21C
inactive: Potency [1] | Potency [3] | Potency [4] | Potency [2]

NC(=O)[C@@H]1CC[C@H](c2ccc(OCc3ccccc3F)cc2)N1
inactive: Potency [1] | Potency [2]

C[C@@H]1CC[C@]2(C(=O)O)CC[C@]3(C)C(=CCC4[C@@]5(C)C[C@@H](O)[C@@H](O)C(C)(C)C5CC[C@]43C)C2[C@]1(C)O (some centres undefined)
inactive: Potency [5] | Potency [4] | Potency [2]

C=C1[C@@H]2CC[C@@]3(C)[C@H](c4ccoc4)OC(=O)C[C@]13O[C@H]1CC(=O)C(C)(C)[C@H](C(O)C(=O)OC)[C@]12C (some centres undefined)
inactive: Potency [5] | Potency [3] | Potency [4] | Potency [2]

O=C(O[C@@H]1O[C@H](CO)[C@@H](O)[C@H](O)[C@H]1O)c1ccccc1
inactive: Potency [5] | Potency [3] | Potency [4] | Potency [2]

COc1ccc(CCC(=O)c2c(O)cc(O[C@@H]3O[C@H](CO)[C@@H](O)[C@H](O)[C@H]3O[C@@H]3O[C@@H](C)[C@H](O)[C@@H](O)[C@H]3O)cc2O)cc1O
inactive: Potency [1] | Potency [3] | Potency [4] | Potency [2] | max response [6] -0.0245% | outcome [7]

CC(=O)Nc1cccc2c1c(Sc1ccc(Cl)cc1)c(C)n2CC(=O)O
inactive: Potency [3]

COc1ccc2c(c1)N1C(=O)C[C@@]34C=CC[N@+]5([O-])CC[C@H]2[C@H](CC3)[C@@]145
inactive: Potency [3] | Potency [4] | Potency [2]

Cc1onc(-c2ccccc2Cl)c1C(=O)N(C)c1ccc(Cl)cc1
inactive: Potency [5] | Potency [3] | Potency [4] | Potency [2]

C=C1C2(C)CC3C4(C)OC(C5OC56C4=CC(=O)OC6(C)C)C3(C)C13C(=O)OC(C)C3(O)C2=O (centres undefined)
inactive: Potency [5] | Potency [3] | Potency [4] | Potency [2]

COc1cc(C(CO)C(OC2OC(CO)C(O)C(O)C2O)c2ccc(O)c(OC)c2)ccc1O (centres undefined)
inactive: Potency [5] | Potency [3] | Potency [4] | Potency [2]
